Compound activity: PubChem BioAssay, National Center for Advancing Translational Sciences (NCATS)
GBA mod = modulators of human glucocerebrosidase | P04062 | purified enzyme, resorufin glucoside fluorescence (screen aimed at inhibitors), 20 min | Potency, µM | 1.1% of 48,000 active; in the data active = potency below about 15 µM; inconclusive = mostly about 16 µM to 33 µM;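 also: the screen sought inhibitors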
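Compounds titrated against 0.2 nM normal enzyme, 30 uM resorufin beta-D-glucopyranoside substrate, citrate/phosphate buffer with taurocholate and tween-20, pH 5.9. Reaction ran 20 min at room temperature; fluorescence (Ex 548/Em 600) gave AC50.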
FLuc inh = firefly luciferase inhibition. AID 411. 2.2% of 72,000 active. P08659. Potency, µM (titrated, usually from 57.1 µM), usual class: inhibitors. purified firefly luciferase, luminescence, 8 min; active = well fitted inhibition curve with a large enough effect; inconclusive = small, poorly fitted or top-dose-only effect; also: nearly all actives have a fitted effect of over 40% in size
Target sequence (P08659 whole entry, looked up): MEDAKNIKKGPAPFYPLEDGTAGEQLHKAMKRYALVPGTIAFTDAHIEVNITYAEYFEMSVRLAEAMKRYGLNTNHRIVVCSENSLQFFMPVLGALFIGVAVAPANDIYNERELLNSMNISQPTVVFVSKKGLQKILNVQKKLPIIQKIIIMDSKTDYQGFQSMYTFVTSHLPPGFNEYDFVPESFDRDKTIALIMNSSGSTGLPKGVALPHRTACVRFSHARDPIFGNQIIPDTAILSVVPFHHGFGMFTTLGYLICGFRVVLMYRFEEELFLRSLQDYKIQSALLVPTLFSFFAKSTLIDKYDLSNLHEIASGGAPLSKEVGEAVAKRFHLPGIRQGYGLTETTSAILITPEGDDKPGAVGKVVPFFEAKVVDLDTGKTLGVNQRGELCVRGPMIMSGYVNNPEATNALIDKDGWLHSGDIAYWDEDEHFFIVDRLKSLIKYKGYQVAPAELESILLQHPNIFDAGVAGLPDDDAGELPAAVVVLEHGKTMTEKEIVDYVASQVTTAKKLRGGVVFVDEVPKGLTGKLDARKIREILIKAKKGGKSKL
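Compounds were tested as concentration series (qHTS) against purified P. pyralis luciferase with luciferin and 10 uM ATP in 50 mM imidazole pH 7.2, 50 mM KCl, 7 mM MgCl2, 0.01% Tween 20, 0.05% BSA. Luminescence was read after 8 min at ambient temperature.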
Bst PK mod = pyruvate kinase (B. stearothermophilus) modulation; Potency, µM; purified pyruvate kinase, luminescence ATP production; ribose 5-phosphate activator present at AC10; 1.2% of 51,000 active; AID 361; in the data active = potency below about 11 µM; inconclusive = mostly about 12 µM to 25 µM;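 the screen sought inhibitors and activators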
Numbers stand for hits; . = inactive; ? = inconclusive; / = not tested or not shown; ! = a repeat was not active; [ ] = dose if it differs, or a comment. Compounds with a hit are over-represented: about 3.2% of the library has one in this group of screens.

SMILES | GBA mod | FLuc inh | Bst PK mod
CCn1cc(SCC(=O)NCc2ccc3c(c2)OCO3)c2ccccc21 | / | 2µM | /
Cc1ccc(Oc2ccc(NC(=O)c3ccco3)cc2)cc1 | / | . | /
O=C(Nc1nc(-c2cccs2)cs1)c1ccc(Cl)s1 | / | . | /
Cc1ccc2c(c1)-c1cc(C)nn1C(c1sccc1C)N2 (stereo not drawn) | / | ? | 11
CCC(=O)Nc1ccc(S(=O)(=O)Nc2cccnc2)cc1 | . | . | .
CC(C)C(=O)N[C@@H]1CCCN1C(=O)/C=C\c1ccccc1 | / | .[11.4 µM] | /
CC(C)c1cc(C(=O)Nc2ccc3c(c2)OCO3)no1 | / | 7.9µM | /
O=C(Nc1ccc(OC(F)(F)F)cc1)C1=NCCN1 | 1.99 | 10µM | .
Nc1nc(-c2ccc(Cl)cc2)cc(C(F)(F)F)n1 | . | . | .
COCCN(CCOC)S(=O)(=O)c1ccc(C(=O)Nc2nc(C)c(C(C)=O)s2)cc1 | . | . | .
O=C(Nc1cccc2nsnc12)c1cccs1 | ? | 16µM! | .
Cc1cnc(CNc2cc(-c3ccc(C(=O)N(C)C)cc3)ncn2)cn1 | / | .[2.29 µM] | /
N#C/C(=C\N1CCNC1=S)C(=O)c1ccc2ccccc2c1 | / | .[11.4 µM] | /
Cc1cc(N2CCN(C)CC2)nc2ccc(NC(=O)CCC(=O)NCc3ccco3)cc12 | . | . | .
C=CCNc1ncnc2c1cnn2-c1ccc(Cl)cc1 | / | 2.5µM | /
CCCOC(=O)CSc1nnc(-c2ccc(Cl)cc2Cl)o1 | . | . | .
CS(=O)(=O)Nc1cccc(-c2nc(Nc3ccncc3)c3ccccc3n2)c1 | / | .[2.29 µM] | /
CCCCCCCCCCCCCCC[C@@H](O)[C@@H](N)CO | / | . | /
O=C(CN1C2=NCCCN2c2ccccc21)c1ccc(Br)s1 | 6.6 | . | .
COc1ccc2c(c1)O[C@H](c1cccc(C(F)(F)F)c1)[C@@H](O)C2=O | / | .[11.4 µM] | /
S=C(c1ccc(-c2ccc(Cl)c(Cl)c2)o1)N1CCOCC1 | / | 7.9µM | /
CC(C)CO/N=C1/C[C@@H](O)[C@@H](O)[C@@H]2[C@@H]3C(=O)N([C@@H](C)c4ccccc4)C(=O)[C@H]3CC[C@@H]12 | / | .[11.4 µM] | /
Nc1ccn([C@@H]2O[C@H](COC(=O)C34CC5CC(CC(C5)C3)C4)[C@@H](O)[C@@H]2O)c(=O)n1 | / | .[11.4 µM] | /
O=C(/C=C\Nc1ccccn1)c1ccc(Cl)cc1 | / | 1.26µM | /
N[C@H](Cc1ccc(O)c(I)c1)C(=O)O | / | . | /
SMILES | GBA mod | FLuc inh | Bst PK mod
Cc1ccc(-c2cc3nc(C)cc(NCc4ccco4)n3n2)cc1 | . | 7.9µM | 6.5
Cc1c(CCC(=O)O)c(=O)oc2cc3occ(-c4ccc(F)cc4)c3cc12 | . | . | 8.31
N[C@H](COP(=O)(O)O)C(=O)O | / | . | /
Cc1cccc(NC(=O)CN2C(=O)COc3ccc(Cl)cc32)c1 | . | . | .
Cc1cc(NC(=O)Nc2ccc3c(ccn3C)c2)sn1 | / | 32µM! | /
CCOc1ccc(NC(=O)c2cccnc2C(=O)O)cc1 | . | . | /
O=C(O)c1ccc([N+](=O)[O-])c(P(=O)(O)O)c1 | / | .[11.4 µM] | /
c1ccc2sc(N3CCN(Cc4ccc5c(c4)OCO5)CC3)nc2c1 | / | . | /
CN(C)CCNc1ccccn1 | / | .[11.4 µM] | /
O=C(Nc1ccc2c(c1)OCO2)c1ccc(Br)s1 | ? | 13µM | ?
Cc1c(C(=O)OC2CCC(C)CC2)[nH]c2c1C(=O)CCC2 (stereo not drawn) | / | 16µM | /
Cc1cnc(CNc2cc(-c3ccccc3C)ncn2)cn1 | / | .[2.29 µM] | /
CCOC(=O)CCN1C(=O)[C@H]2[C@H]3[C@H](O)[C@H](O)C/C(=N/NC(=O)OCc4ccc(OC)cc4)[C@H]3CC[C@@H]2C1=O | / | .[11.4 µM] | /
O=C(O)C[n+]1ccccc1 | / | .[11.4 µM] | /
Cc1ccc(NC(=O)N2CCC(c3nc4c(nnn4Cc4cccc(Cl)c4)c(=O)[nH]3)CC2)cc1 | / | . | .
Cc1ccc(C(=O)Nc2nc3ccccc3c(=O)s2)cc1 | . | ? | 6.81
CN(Cc1ccco1)c1nc(-c2ccoc2)nc2ccccc12 | / | .[2.29 µM] | /
CCOC(=O)CCSc1nc2c(c(C(F)(F)F)c1C#N)CCC2 | 15 | . | .
CC1CN(c2nn3c(=O)c4ccccc4nc3c3ccccc23)CC(C)O1 (stereo not drawn) | . | . | ?
Cc1ccccc1CS(=O)(=O)c1nnc([C@H](CC(C)C)NC(=O)OC(C)(C)C)o1 | / | . | .
O=C(O)c1cc(=O)[nH]c(=S)[nH]1 | / | .[11.4 µM] | /
